Compound activity: PubChem BioAssay, several laboratories
Gli-Sufu block: antagonists of Gli-Sufu signaling | Sufu-KO-LIGHT fibroblasts, Gli luciferase reporter luminescence | inhibition, % at 5 µM | hit rate 0.74% among 340,000 | AID 588413;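 active = inhibition above about 55%, limit read from the data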;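 note: 0% = DMSO-treated cells and 100% = wells with medium but no cells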
Cardio protect: protects H9c2 cardiomyocytes from peroxide injury. protection from H2O2 cell death, % at 20 µM. H2O2 injury protection, ATPLite, 2 h. hit rate 0.63% among 360,000;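 active = compounds giving at least 50% protection of heart cells from peroxide-induced death in the single-dose screen, raw or plate-pattern-corrected value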;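 note: 0% = DMSO wells with peroxide and 100% = DMSO wells without peroxide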
COUP-TFII inh: NR2F2 (human) inhibition, primary screen. inhibition, % at 8.6 µM. HEK293T NGFI-A luciferase reporter, luminescence. P24468. hit rate 0.7% among 370,000;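 active = inhibition above a per-plate cutoff, mean inhibition of test wells between control levels plus 3 SD, cut at about 38% in these data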;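 note: cells cotransfected with COUP-TFII expression vector driving the NGFI-A reporter; 0% = median of COUP-TF2 test wells and 100% = reporter-only cells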
SMARCA2 act: SMARCA2 function activation, primary screen; MG213 cells, MMTV-luciferase reporter, dexamethasone, overnight; hit rate 1% among 370,000; activation, % at 9.1 µM; AID 652017; in the data active = activation above about 7.8%;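 note: 0% = vehicle wells and 100% = reference activator wells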
GalR3 antag: antagonists of human GalR3 | O60755 | HEK293 GalR3-CNG cAMP membrane potential fluorescence; galR3 body fused to GalR1 C-terminus | inhibition, % at 3 µM | hit rate 0.44% among 360,000;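 active = inhibition above the screen-wide average plus 3 SD, cut at about 13% in these data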;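 note: forskolin and galanin both at EC90 stimulate the cells; cAMP rise reported by CNG channel membrane potential dye signal; 0% = forskolin plus galanin with DMSO and 100% = forskolin alone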
Target sequence (O60755 1-299 limits assumed): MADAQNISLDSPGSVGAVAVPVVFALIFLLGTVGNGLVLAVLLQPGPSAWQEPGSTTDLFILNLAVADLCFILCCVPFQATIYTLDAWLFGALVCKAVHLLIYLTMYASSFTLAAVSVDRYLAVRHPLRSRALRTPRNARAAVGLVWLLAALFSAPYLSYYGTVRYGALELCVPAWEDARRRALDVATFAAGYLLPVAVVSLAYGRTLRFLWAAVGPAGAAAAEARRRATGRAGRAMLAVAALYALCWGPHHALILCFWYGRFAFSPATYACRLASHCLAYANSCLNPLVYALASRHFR
GAA850 FXN act: activators of GAA850 frataxin (FXN) promoter | AID 540364 | HEK293 lucGAA850 FXN promoter luciferase reporter, 24 h; percent of 10 µM SAHA response | activation, % at 6 µM | hit rate 0.56% among 360,000;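 active = activation above the average of all compounds screened plus 3 SD, cutoff fixed separately per campaign, cut at about 7.5% in these data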;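 note: 0% = DMSO wells and 100% = 10 µM SAHA wells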
* hit, by the source's call. A selection: hits, their analogues and other compounds. The true share with any hit is near 3.4%.

Results for Cc1c(N=Cc2cc(Br)cc(Br)c2O)cccc1C(=O)O ?
Gli-Sufu block: -6; Cardio protect: 62*; COUP-TFII inh: 11; SMARCA2 act: 1; GalR3 antag: -5; GAA850 FXN act: 2

Results for Oc1[nH]c2ccccc2c1N=NC(=S)N1CCOCC1 ?
Gli-Sufu block: 63*; Cardio protect: 29; GAA850 FXN act: -1

What do the screens show for `Cc1nc(CNS(=O)(=O)c2ccc(Br)cc2)cs1`?
Gli-Sufu block: 5; Cardio protect: 4; COUP-TFII inh: -3; SMARCA2 act: -3; GalR3 antag: -7; GAA850 FXN act: 1

What do the screens show for `Fc1ccc2cc(C3=CCCCC3)ncc2c1`?
COUP-TFII inh: -5; SMARCA2 act: 2; GalR3 antag: -4

Results for COc1cccc(/C=C2/C(=O)NN(c3ccc(Br)cc3)C2=O)c1O ?
Gli-Sufu block: -2; Cardio protect: 52*; COUP-TFII inh: 1; SMARCA2 act: -1; GalR3 antag: -4; GAA850 FXN act: 0

How did N#C/C(=C1\CCCN1)c1nc2ccccc2c(=O)[nH]1 do in these assays?
Gli-Sufu block: -10; Cardio protect: 74*; COUP-TFII inh: 2; SMARCA2 act: 0; GalR3 antag: 0; GAA850 FXN act: -1

What do the screens show for `CC(=O)N1CCN(C2=NC(=O)N(c3ccc(Br)cc3)C(=O)C2)CC1`?
COUP-TFII inh: 7; SMARCA2 act: -4

How did O=C(CCSc1nc2ccccc2s1)N/N=C/c1c(O)ccc2ccccc12 do in these assays?
Gli-Sufu block: 7; Cardio protect: 54*; COUP-TFII inh: 6; SMARCA2 act: 0; GalR3 antag: -5; GAA850 FXN act: -4

What do the screens show for `CSc1nnc(NC(=O)c2cc3ccccc3oc2=O)s1`?
Gli-Sufu block: 2; Cardio protect: 55*; COUP-TFII inh: 26; SMARCA2 act: 2; GalR3 antag: -3; GAA850 FXN act: -1

How did O=C1/C(=C/c2cccnc2)CCC/C1=C\c1cccnc1 do in these assays?
Gli-Sufu block: 3; COUP-TFII inh: 91*; SMARCA2 act: -12; GalR3 antag: -3

How did O=C(CCN1C(=O)C2C3C=CC(C3)C2C1=O)Nc1ccccn1 (stereo not drawn) do in these assays?
Gli-Sufu block: -3; Cardio protect: 3; COUP-TFII inh: -8; SMARCA2 act: 7.8*; GalR3 antag: -7; GAA850 FXN act: 1

What do the screens show for `CN(C)S(=O)(=O)c1ccc(C(=O)NCCN2C(=O)S/C(=C\c3cccnc3)C2=O)cc1`?
Gli-Sufu block: -4; Cardio protect: 23; COUP-TFII inh: -4; SMARCA2 act: 2; GalR3 antag: -3; GAA850 FXN act: 0

Results for O=C(NCN1C(=O)C2C3C=CC(C3)C2C1=O)Nc1ccccn1 (stereo not drawn) ?
Gli-Sufu block: -92; Cardio protect: -1; COUP-TFII inh: 12; SMARCA2 act: -1; GalR3 antag: -5; GAA850 FXN act: 1

Results for CC(C)Cn1c(N)c(C(=O)COC(=O)c2ccc3c(c2)OCCO3)c(=O)n(C)c1=O ?
Gli-Sufu block: 15; Cardio protect: -10; COUP-TFII inh: 33; SMARCA2 act: -4; GalR3 antag: -4; GAA850 FXN act: -1

What do the screens show for `CC(C)(C)c1ccc(C(=O)Nc2cccnc2)cc1`?
Gli-Sufu block: -60; Cardio protect: -13; COUP-TFII inh: -20; SMARCA2 act: 5; GalR3 antag: -2; GAA850 FXN act: 4

How did Cc1cccc(NC(=O)c2nc[nH]c2C(=O)NCc2ccccc2)c1 do in these assays?
Gli-Sufu block: 34; Cardio protect: 2; COUP-TFII inh: 3; SMARCA2 act: 0; GalR3 antag: -4; GAA850 FXN act: 1

How did COc1cc(/C=N/NC(=O)c2sc3nc(C)cc(C)c3c2N)ccc1O do in these assays?
Gli-Sufu block: -22; Cardio protect: 53*; COUP-TFII inh: -33; SMARCA2 act: 0; GalR3 antag: 0; GAA850 FXN act: 2

How did O=C(N/N=C(\c1ccccc1)c1ccccn1)c1cccc([N+](=O)[O-])c1 do in these assays?
Gli-Sufu block: 91*; Cardio protect: 46; GAA850 FXN act: 4

Results for O=C(/C=C/c1ccc(F)cc1)NC(=S)NNC(=O)c1cnccn1 ?
Gli-Sufu block: 5; Cardio protect: 52*; COUP-TFII inh: 0; SMARCA2 act: 0; GalR3 antag: -6; GAA850 FXN act: 2

What do the screens show for `O=C(COC(=O)CCc1nc2ccccc2c(=O)[nH]1)Nc1ccc2c(c1)OCO2`?
Gli-Sufu block: -20; Cardio protect: 52*; COUP-TFII inh: -1; SMARCA2 act: -1; GalR3 antag: 2; GAA850 FXN act: 1

Results for COc1ccc(-c2cc(NC(=O)Cc3c[nH]c4ccccc34)ccc2Nc2cccnc2)c(OC)c1 ?
COUP-TFII inh: -13; SMARCA2 act: -1; GalR3 antag: -7

Results for COCCCN(Cc1ccco1)C(=O)Cn1ncc2c([nH]c3ccccc32)c1=O ?
Gli-Sufu block: 2; Cardio protect: 60*; COUP-TFII inh: 15; SMARCA2 act: -4; GalR3 antag: 0; GAA850 FXN act: -1

How did CCN(CC)CCCNc1nc2cc(OC)c(OC)cc2c2nc(-c3cccnc3)nn12 do in these assays?
Gli-Sufu block: -1; Cardio protect: 12; COUP-TFII inh: -6; SMARCA2 act: 5; GalR3 antag: -5; GAA850 FXN act: -2

How did CC(C)NC(=O)C1C(c2ccccc2)=Nc2ccccc2N1C(=O)c1ccc(C(F)(F)F)cc1 (stereo not drawn) do in these assays?
COUP-TFII inh: 0; SMARCA2 act: -3; GalR3 antag: -6

What do the screens show for `Cc1ccc(/C(N)=N/OC(=O)c2ccco2)cc1`?
Gli-Sufu block: -102; Cardio protect: -6; COUP-TFII inh: -38; SMARCA2 act: 6; GalR3 antag: -1; GAA850 FXN act: 2

Results for C[C@@H]1CN(Cc2nnnn2CC(=O)NCCCn2cccn2)C[C@H](C)O1 ?
Cardio protect: 7; COUP-TFII inh: -8; SMARCA2 act: 7.9*; GalR3 antag: 2; GAA850 FXN act: 2

Results for CCCN(CCC)S(=O)(=O)c1ccc(C(=O)Nc2nnc(-c3cc(OC)cc(OC)c3)o2)cc1 ?
Gli-Sufu block: 24; Cardio protect: 54*; GAA850 FXN act: 2

How did CCCn1c(=O)c(C(=O)NCCc2ccc(Cl)cc2)c(O)c2ccccc21 do in these assays?
Gli-Sufu block: 41; Cardio protect: 54*; COUP-TFII inh: 11; SMARCA2 act: 0; GalR3 antag: -4; GAA850 FXN act: 1

What do the screens show for `O=C(NCc1ccccc1)OCCN1C(=O)CCC12CCC(c1ccc(Cl)cc1)CC2` (stereo not drawn)?
COUP-TFII inh: 7; SMARCA2 act: -3

What do the screens show for `Cn1c(=O)c2[nH]c(NN=Cc3cccc(Br)c3)nc2n(C)c1=O`?
Gli-Sufu block: 5; Cardio protect: 50*; COUP-TFII inh: -10; SMARCA2 act: 0; GalR3 antag: -5; GAA850 FXN act: -4
